Rab9 prom act = activates the Rab9 promoter. Huh7 Rab9 promoter-luciferase reporter, luminescence, 24 h. AID 485297. 320,000 compounds, 2.8% hits. Potency, µM (highest dose often 9.22 µM), without a hit: top-dose activation, negative = inhibition, most hits filed as activators; further: % of control where 0% means no effect; nearly all actives have a fitted effect of over 60% in size
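Luminescence read-out: Huh7 cells stably expressing Rab9-luciferase, treated 24 h with compound at 37 °C, then lysed with luciferase reagent for 10 min at ambient before reading.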
ELG1 genotox = induces genotoxicity in HEK293T cells with luciferase-tagged ELG1 | Potency, µM (highest dose often 46 µM), without a hit: at the top dose activity change, positive = activation, actives largely listed as activators | 330,000 compounds, 1.3% hits | HEK293T ELG1-luciferase reporter, luminescence, 16 h | AID 504466; further: % of control where 0% means no effect; nearly all actives have a fitted effect of over 60% in size
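16 hr compound incubation (37 °C, 5% CO2) of HEK293T cells carrying luciferase-tagged ELG1; luciferase then measured by ONE-Glo luminescence after 30 min at RT.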
NPC1 promoter act = NPC1 promoter activation. 320,000 compounds, 2.4% hits. AID 485313. Huh7 NPC1 promoter luciferase reporter, 24 h. Potency, µM (series often up to 9.22 µM), inactives show top-dose activation, most hits filed as activators; further: % of control where 0% means no effect; nearly all actives have a fitted effect of over 60% in size
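NPC1 promoter–luciferase Huh7 cells; 24 h compound; luminescence.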
FLuc modulator = firefly luciferase modulation, counter-screen for miR-21 project; P08659; purified FLuc, Km substrates, luminescence inhibition; Potency, µM (series often up to 57.5 µM), for inactives: at the highest dose activity change, negative = inhibition, most hits filed as inhibitors; 360,000 compounds, 6.9% hits; AID 588342;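 further: plate controls were vehicle for no effect and reference inhibitor for full effect; nearly all actives have a fitted effect of over 55% in size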
Target sequence (P08659 whole entry, looked up): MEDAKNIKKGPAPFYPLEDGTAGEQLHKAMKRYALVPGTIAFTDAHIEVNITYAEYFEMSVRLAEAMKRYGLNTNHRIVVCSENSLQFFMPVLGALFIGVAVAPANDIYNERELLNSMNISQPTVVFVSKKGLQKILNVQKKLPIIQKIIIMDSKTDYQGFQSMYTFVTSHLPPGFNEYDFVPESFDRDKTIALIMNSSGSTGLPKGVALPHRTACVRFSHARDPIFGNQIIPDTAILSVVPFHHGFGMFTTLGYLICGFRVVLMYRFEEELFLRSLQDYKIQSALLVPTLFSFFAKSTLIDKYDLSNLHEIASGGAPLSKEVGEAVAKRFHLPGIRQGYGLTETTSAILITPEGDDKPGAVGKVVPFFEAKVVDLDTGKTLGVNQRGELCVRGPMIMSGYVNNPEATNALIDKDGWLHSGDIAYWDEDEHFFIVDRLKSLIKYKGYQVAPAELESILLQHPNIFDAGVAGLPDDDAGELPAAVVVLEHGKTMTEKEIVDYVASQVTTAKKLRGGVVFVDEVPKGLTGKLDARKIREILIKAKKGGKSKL
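Purified P. pyralis luciferase, 10 nM final, with Km-level 10 uM D-luciferin and 10 uM ATP in 50 mM Tris acetate pH 7.5, 10 mM Mg acetate, 0.01% Tween-20, 0.05% BSA; 6-point qHTS titration about 60 µM downward; luminescence read.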
SMN2 splice up = SMN2 splice variant enhancement. HEK293 SMN2-luciferase splicing reporter, luminescence, 30-36 h. Potency, µM (top dose mostly 46.1 µM), without a hit: at the highest dose activity change, positive = activation, hits mostly activators. 210,000 compounds, 2.8% hits. AID 1458; further: % of control where 0% means no effect; nearly all actives have a fitted effect of over 55% in size
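HEK293 cells carry an SMN2 […]–luciferase reporter in which exon 7 inclusion puts luciferase in frame. Cells were plated 10-12 h before compound addition, then incubated 30-36 h at 37C. ONE-Glo luminescence was read; sodium butyrate at 4.5 mM final served as control.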
KinaseGlo FLuc = Kinase-Glo luciferase inhibition (counter-screen). AID 1379. Kinase-Glo luciferase, ATP luminescence, 8 min. 200,000 compounds, 0.28% hits. Potency, µM (doses to about 38.3 µM), inactives show at the highest dose activity change, negative = inhibition, usual class: inhibitors. Q27757; further: on the % scale 0 is the no-effect control and ±100 the full control effect; nearly all actives have a fitted effect of over 60% in size
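Kinase-Glo luciferase light output from ATP and luciferin was measured with 10 uM ATP, within the enzyme's linear range. Buffer: 50 mM imidazole pH 7.2, 50 mM KCl, 7 mM MgCl2, 0.01% Tween 20, 0.05% BSA; luminescence read after 8 min at ambient temperature.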
Starred values were filed as active, the others as inactive; ? = inconclusive; . = no result given; [ ] = dose if it differs, or a comment. In the library only some 7.5% were active in any assay of this set; here they are far more common. The call rests on the fitted dose curve; in most records, active means well fitted curve in the direction sought with a large enough effect; inconclusive means small, poorly fitted or top-dose-only effect, or another doubt; inactive means no such curve, though single readings can be large; an effect the other way counts as inactive or inconclusive. Potency means the concentration at half of the fitted maximal effect.

SMILES	Rab9 prom act	ELG1 genotox	NPC1 promoter act	FLuc modulator	SMN2 splice up	KinaseGlo FLuc
Cc1ccc(NC(=O)Cn2c(=O)n(CCCCC(=O)NCCc3ccccc3)c(=O)c3ccccc32)cc1	.	.	.	-1.0%	-1.7%	.
CC(=NCc1ccco1)c1c(C)[nH]n(-c2nc3ccccc3s2)c1=O	?	3.66µM*	?	7.57µM*	.	.
CC12CCC(C(=O)Nc3nc4ccc(Br)cc4s3)(OC1=O)C2(C)C (configuration not stated)	?	13.9%	?	19µM*	?	-0.2%
Cc1ccc(Cn2c(SCc3ccc(C(=O)N4CCCCCC4)cc3)nc3ccncc32)cc1	.	.	.	?	-67.1%	.
O=C(Nc1nccs1)C1=COCCO1	.	6.7%	.	.	.	.
Cc1ccc2nc(NS(=O)(=O)c3ccc(Cl)cc3)c(Nc3ccc(C(=O)O)cc3)nc2c1	.	.	.	10.7µM*	-22.5%	.
Cc1cccc(C(=O)Nc2ccc(C(=O)N/N=C/c3ccc4c(c3)OCO4)cc2)c1	-4.7%	7.7%	0.4%	-6.7%	.	.
Cc1cccc(-n2ncc3c(N4CCCc5ccccc54)ncnc32)c1	2µM*	2.31µM*	2.82µM*	5.36µM*	12.6µM*	-3.1%
O=C(N/N=C/c1cccc(O)c1)c1cc(-c2ccccc2)nc2ccccc12	0.1%	-3.7%	-0.3%	10.7µM*	.	.
Cc1ccc2c(c1)C(=O)C(=O)N2CCCOc1ccccc1C	-1.8%	-0.7%	-3.7%	-1.8%	.	-2.1%
CC(C)n1c(-c2ccc(N(C)C)cc2)nc2ccccc21	?	18.2%	1.1%	7.57µM*	10.0%	-9.7%
COc1ccc(CCCc2nnc(SCC(=O)Nc3ccc(F)cc3)o2)cc1C	.	.	.	5.0%	-10.3%	.
NC(=O)CSc1nc(-c2ccccc2Cl)ns1	3.16µM*	12.9%	?	?	?	-6.8%
c1cnc2c(-c3nccc4c3[nH]c3ccccc34)cccc2c1	.	.	.	.	-4.7%	0.5%
O=c1c2c3c(sc2n(Cc2cc(=O)n4ccccc4n2)c(=O)n1-c1ccc(Cl)cc1)CCC3	.	.	.	-1.0%	-8.6%	.
O=C(c1cc2ccccc2o1)N(Cc1nnc(-c2ccccc2Cl)o1)C1CC1	-0.9%	20.6µM*	-1.6%	30.1µM*	.	.
O=S(=O)(Cc1noc(-c2ccccc2Cl)n1)c1ccccn1	1.41µM*	?	1.58µM*	10.7µM*	.	.
O=C(NCc1cccs1)c1ccc(CSc2nc3cccnc3n2Cc2ccc(F)cc2)cc1	.	.	.	-13.1%	.	.
CCOc1ccc(S(=O)(=O)NCCc2cn3ccccc3n2)cc1	3.2%	12.6%	-3.4%	1.2%	.	.
CCN(CC)S(=O)(=O)c1ccc2c(c1)c(=O)c(C(=O)NCc1ccc(Cl)cc1)cn2C	.	.	.	-1.0%	-0.8%	.
Fc1ccccc1Nc1n[nH]c(=S)s1	?	?	14.4%	?	12.6µM*	-0.2%
O=C(CSc1nnc2n1CCCCC2)Nc1ccc(N2CCOCC2)cc1	-1.8%	2.1%	0.9%	16.9µM*	.	.
c1ccc(-c2noc(-c3cccnc3)n2)cc1	.	.	.	9.53µM*	?	-15.5%
CC1CCc2c(sc3ncn(CC(=O)N=Nc4c(O)[nH]c5ccccc45)c(=O)c23)C1 (configuration not stated)	-5.8%	-2.1%	-2.7%	0.4%	.	.
O=C(Nc1cnc2ccccc2c1)N1CCOCC1	25.4%	?	?	?	?	7.9%
SMILES	Rab9 prom act	ELG1 genotox	NPC1 promoter act	FLuc modulator	SMN2 splice up	KinaseGlo FLuc
CCOC(=O)c1[nH]c(C)c(C(=O)NC(CC)Cc2ccccc2)c1C (configuration not stated)	.	.	.	-14.0%	.	.
CN(C)c1ccc(/C=C/c2ccncc2)cc1	?	16.4µM*	?	?	?	-2.6%
Cc1ccc(C(=O)N2CC(C)OC(C)C2)cc1[N+](=O)[O-] (configuration not stated)	-2.6%	0.6%	-9.1%	-0.5%	.	-1.1%
O=C(/C=C/c1cccc(Br)c1)c1ccc2c(c1)OCO2	4.8%	?	-1.6%	10.7µM*	.	.
COc1cc(OC)cc(C(=O)O/N=C(\N)c2ccncc2)c1	-2.0%	-1.6%	2.1%	?	-2.1%	-2.8%
Cc1sc(-n2c(C)cc(/C=N/n3cnnc3)c2C)c(C#N)c1C	-5.2%	2.0%	-6.0%	?	.	.
CCOCCCN1C(=O)CN(C2CCCCCC2)C(=O)C1c1ccc(OCC)c(OC)c1 (configuration not stated)	.	.	.	-2.9%	.	.
CCOc1ccc(OCc2ccc(C(=O)Nc3cccnc3)o2)cc1	?	-0.5%	0.562µM*	?	7.94µM*	0.1%
O=C(COc1ccc(Cl)cc1Cl)N/N=C/c1cccnc1	9.6%	-1.3%	1.7%	-19.2%	.	.
COc1cc(NC(=O)c2oc3ccccc3c2C)ccc1NC(=O)c1ccco1	?	-5.5%	24.8%	5.36µM*	.	.
Cc1nc(-c2ccccc2)sc1CCNC(=O)C(=O)Nc1ccc2c(c1)OCO2	.	.	.	1.3%	.	.
Cc1ccc(OCC(=O)O/N=C(\N)c2ccncc2)cc1C	?	17.5%	16.6%	?	.	.
COc1ccc(CC(=O)Nc2ccc(-c3csc(C)n3)cc2)cc1	0.8%	1.9%	1.4%	-5.7%	.	-4.2%
COc1ccc(/C=C2\SC(=S)N(CC(=O)NC3C=CS(=O)(=O)C3)C2=O)cc1 (configuration not stated)	0.8%	2.3%	3.2%	1.9µM*	.	.
O=C(Nc1cc2c3c(c1)CC(=O)N3CCC2)c1c(F)cccc1F	3.1%	?	-3.0%	-8.0%	.	.
CSc1nsc2nc(=O)c(/C=C3\C(C)=Nc4ccc(C)cc43)c(N)n12	-10.2%	-23.5%	-12.2%	13.5µM*	-46.8%	3.5%
Cn1c(=S)[nH]c2scc(-c3cccs3)c2c1=O	3.2%	-5.6%	-11.9%	?	12.0%	-3.6%
O=C(O)c1cc(-c2ccco2)nc2ccccc12	6.3%	3.6%	14.4%	21.3µM*	8.8%	-8.2%
CCOc1ccc(OCc2ccc(C(=O)NN=Cc3ccc[nH]3)cc2)cc1	.	16.8%	.	.	.	.
Clc1ccccc1Nc1nnc(-c2ccncc2)s1	0.447µM*	?	0.562µM*	0.953µM*	3.16µM*	1.26µM*
COc1cc(NC(=O)c2ccccc2)cc(OC)c1	?	?	6.31µM*	19µM*	?	-17.6%
COc1ccccc1COc1ccc2c(C)c(CCC(=O)O)c(=O)oc2c1C	2.7%	4.6%	-1.5%	23.9µM*	.	.
O=C(O)c1cccc(Cn2c(Cl)c(/C=N/Nc3ccccc3)sc2=O)c1	0.2%	25.0%	-1.0%	26.9µM*	-31.6%	5.2%
COc1ccc(CNC(=O)c2sc3nc[nH]c(=O)c3c2C)cc1	.	.	.	5.3%	.	.

Bioassay records as filed in PubChem.
